This passage reports max activity results from PubChem BioAssay AID743446 (Broad Institute, 2014).

Results with a measured potency or affinity are listed apart. Active and inactive are the calls of the source. How the calls were made is not given here.

This experiment is described as follows: HEK293 cell cytotoxicity, dose response, cytotoxicity control, plate reader, cherry-picked samples (AID 743446). Conditions: hits give low values; at 26 µM unless noted.
For the molecule `COc1ccc(-c2cc(C(=O)N3CCOCC3)no2)cc1`, the max activity was -14.8% (inactive).
The value for `Cn1cnc(S(=O)(=O)N2C[C@@H](O)COC[C@H]3O[C@H](CC(=O)NC4CCCC4)CC[C@@H]32)c1` was 13.5% [at 0.38 µM] (inactive); that for `O=C(O)c1ccc(N/N=C/c2ccc(OC(=O)c3cccc(Cl)c3)cc2)cc1` was -7.42% [at 3 µM] (inactive).
The value for `COc1ccc(C(=O)Nc2ccc3ncccc3c2)cc1` was -20.3% (inactive); that for `C[C@H](CO)N1C[C@H](C)[C@H](CN(C)C(=O)CN2CCOCC2)Oc2ncc(C#CCN(C)C)cc2C1=O` was 18.5% [at 0.42 µM] (inactive).
In the case of `C[C@@H]1CN([C@@H](C)CO)C(=O)c2cc(NS(=O)(=O)c3ccc(F)cc3)ccc2O[C@H]1CN(C)Cc1ccc(-c2ccccc2)cc1`, the max activity was -27.1% (inactive).
To `O=c1[nH]c(CSc2ccccn2)nc2c1oc1ccccc12` belongs -17.8% (inactive); to `CCOC(=O)c1cn2nc(N3CCCC3)ccc2n1`, -7.31% [at 6 µM] (inactive).
Turning to `Cc1c(NC(=O)c2cccc(NC(=O)COc3ccccc3C#N)c2)c(=O)n(-c2ccccc2)n1C`, the max activity is -14.7% [at 3 µM] (inactive).
The value for `COc1cccc(-c2cc(C(=O)N3CCCCCC3)no2)c1` was -9.64% [at 12 µM] (inactive); that for `O=C1CC(c2ccc3c(c2)OCO3)Sc2nc3ccccc3n21` (stereo not drawn) was -8.84% [at 0.38 µM] (inactive).
Regarding `O=C(CN1C(=O)c2ccccc2S1(=O)=O)c1ccc2c(c1)OCCCO2`, the max activity was -22% [at 0.8 µM] (inactive).
To `N#C[C@@H]1[C@H](c2ccc(C#CC3CCCCC3)cc2)[C@@H](CO)N1C(=O)c1cccc(F)c1` belongs 43.6% [at 0.09 µM] (inactive).
